The nature of test [1]: qHTS of pediatric cancer cell lines to identify multiple opportunities for drug repurposing: Primary screen for Rh30 cells (AID 1347107). Also: nearly all actives have a fitted effect of over 75% in size. A digest of the protocol: (§1)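 Cells (500-1,000/well) rested 5 h, then received compounds for 48 h; metabolically active cells were measured by CellTiter-Glo luminescence. Final concentrations spanned up to 46 µM (MIPE, 11-point) or 0.59 nM-46 µM (NPC, 8-point) in primary screens, 11-point in follow-ups.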
(In general: qHTS replaces the single test concentration by a dilution series.)

Test [2] is described as follows: qHTS of pediatric cancer cell lines to identify multiple opportunities for drug repurposing: Primary screen for Rh41 cells (AID 1347108). Also: nearly all actives have a fitted effect of over 70% in size. A digest of the protocol:
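Primary screen of approved and investigational compounds on cells in growth media at 37 degrees C, 5% CO2. MIPE set at 11-point and NPC set at 8-point dilutions; viability scored by ATP-based luminescence at 48 hours.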

Test [3] in a line: qHTS of pediatric cancer cell lines to identify multiple opportunities for drug repurposing: Confirmatory screen for A673 cells (AID 1347110).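 Also: cells exposed to compound for 48 h before the viability read; nearly all actives have a fitted effect of over 65% in size.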 A digest of the protocol:
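A673 cells at 500-1,000 cells/well were dosed 5 h after plating, in dilution series up to 46 uM final; primary runs used 8 or 11 points and confirmatory runs used 11 points. Viability was read by CellTiter-Glo luminescence after 48 h, against DMSO and 2.3 uM bortezomib controls.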

Test [4] in a line: qHTS of pediatric cancer cell lines to identify multiple opportunities for drug repurposing: Confirmatory screen for SK-N-MC cells (AID 1347111).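 Also: cells exposed to compound for 48 h before the readout; nearly all actives have a fitted effect of over 70% in size.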 A digest of the protocol: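 Seed 500-1,000 cells/well; rest 5 h at 37 degrees C. Pin-transfer compounds, 11-point titration. Incubate 48 h. Add CellTiter-Glo, 15 min RT, read luminescence.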
Test [5] can be described thus: qHTS of pediatric cancer cell lines to identify multiple opportunities for drug repurposing: Confirmatory screen for BT-12 cells (AID 1347112). Also: nearly all actives have a fitted effect of over 55% in size. The procedure, abridged: as §1
Test [6] in a line: qHTS of pediatric cancer cell lines to identify multiple opportunities for drug repurposing: Confirmatory screen for DAOY cells (AID 1347114). Also: nearly all actives have a fitted effect of over 65% in size. The procedure, abridged: (§2)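 Viability measured as metabolically active cells via CellTiter-Glo luminescence following 48 hours of compound exposure, 11-point dilutions in confirmatory testing. 500-1,000 cells/well plated 5 hours before dosing; controls were DMSO and 2.3 µM bortezomib.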

Test [7] is described as follows: qHTS of pediatric cancer cell lines to identify multiple opportunities for drug repurposing: Confirmatory screen for SJ-GBM2 cells (AID 1347116). Also: nearly all actives have a fitted effect of over 60% in size. The procedure, abridged: as §2
The nature of test [8]: qHTS of pediatric cancer cell lines to identify multiple opportunities for drug repurposing: Confirmatory screen for BT-37 cells (AID 1347117). Also: nearly all actives have a fitted effect of over 55% in size. A digest of the protocol:
as §1

Test [9] is described as follows: qHTS of pediatric cancer cell lines to identify multiple opportunities for drug repurposing: Confirmatory screen for TC32 cells (AID 1347118).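 Also: cells exposed to compound for 48 h before the read; nearly all actives have a fitted effect of over 65% in size.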 A digest of the protocol: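 Luminescent CellTiter-Glo read-out of metabolically active TC32 cells after 48 h compound exposure. Primary: MIPE 11-point, 0.78 nM–46 µM; NPC 8-point, 0.59 nM–46 µM. Confirmatory: 11-point dilutions.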

Test [10] in a line: qHTS of pediatric cancer cell lines to identify multiple opportunities for drug repurposing: Confirmatory screen for control Hh wild type fibroblast cells (AID 1347121). Also: nearly all actives have a fitted effect of over 70% in size. The procedure, abridged: as §1
Test [11] is described as follows: qHTS of pediatric cancer cell lines to identify multiple opportunities for drug repurposing: Confirmatory screen for U-2 OS cells (AID 1347122). Also: nearly all actives have a fitted effect of over 65% in size. The procedure, abridged: as §1
Test [12] can be described thus: qHTS of pediatric cancer cell lines to identify multiple opportunities for drug repurposing: Confirmatory screen for Rh41 cells (AID 1347123). Also: nearly all actives have a fitted effect of over 60% in size. A digest of the protocol:
as §1

Test [13] in a line: qHTS of pediatric cancer cell lines to identify multiple opportunities for drug repurposing: Confirmatory screen for RD cells (AID 1347124). The procedure, abridged: as §1
Test [14] in a line: qHTS of pediatric cancer cell lines to identify multiple opportunities for drug repurposing: Confirmatory screen for Rh30 cells (AID 1347126). Also: nearly all actives have a fitted effect of over 55% in size. The procedure, abridged: as §1
Test [15] is described as follows: qHTS of pediatric cancer cell lines to identify multiple opportunities for drug repurposing: Confirmatory screen for LAN-5 cells (AID 1347113). Also: nearly all actives have a fitted effect of over 65% in size. The procedure, abridged: as §1
Test [16] can be described thus: qHTS of pediatric cancer cell lines to identify multiple opportunities for drug repurposing: Confirmatory screen for NB-EBc1 cells (AID 1347115).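 Also: cells exposed to compound for 48 h before the viability read; nearly all actives have a fitted effect of over 45% in size.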 The procedure, abridged:
as §1

Test [17] is described as follows: qHTS of pediatric cancer cell lines to identify multiple opportunities for drug repurposing: Confirmatory screen for MG 63 (6-TG R) cells (AID 1347119). Also: nearly all actives have a fitted effect of over 55% in size. A digest of the protocol: as §1
A short description of test [18]: qHTS of pediatric cancer cell lines to identify multiple opportunities for drug repurposing: Confirmatory screen for NB1643 cells (AID 1347109). Also: nearly all actives have a fitted effect of over 45% in size. The procedure, abridged: as §1
Test [19] is described as follows: qHTS of pediatric cancer cell lines to identify multiple opportunities for drug repurposing: Confirmatory screen for Rh18 cells (AID 1347125). Also: nearly all actives have a fitted effect of over 55% in size. A digest of the protocol:
as §1

The structures appear in SMILES notation. Inconclusive results are not listed. Calls of active or inactive are those of the source. Calls follow the shape of the dose curve; as a rule, active = well fitted curve in the direction sought with a large enough effect; inconclusive = small, poorly fitted or top-dose-only effect, or another doubt; inactive = no such curve, though single readings can be large; an effect the other way counts as inactive or inconclusive.
Potency is read from the fitted curve at half-maximal effect.

As for `COc1ccc(F)c(F)c1C(=O)c1cnc(NC2CCN(S(C)(=O)=O)CC2)nc1N`, the Potency entry in test [1], in test [10] and in [14] was “inactive” in each case. Also, the Potency in test [2] is 7.43 µM (active); in [3], 2.93 µM (active); in test [4] it was 1310 nM (active); in test [5], 3.69 µM (active); in test [6], 8.27 µM (active); in test [7] it was 0.827 µM (active). In addition, the Potency in test [8] was 2.33 µM (active); in test [9], 2080 nM (active); in test [11] it was 3.29 µM (active); in [12] it was 2.33 µM (active); in test [13], 0.827 µM (active).
For the compound `O=C(c1ccc(Nc2nccc(-c3cc4ccccc4s3)n2)cc1)N1CCC(N2CCCC2)CC1`, the Potency in test [1] was 23.5 µM (active); in [2] it was 18.7 µM (active).
Taken in the same sequence, the figures for `COc1cc2c(cc1-c1c(C)noc1C)ncc1[nH]c(=O)n([C@H](C)c3ccccn3)c12` were 23.5 µM (active) and 9.35 µM (active).
`CC[C@H]1CN2CCc3cc(OC)c(OC)cc3[C@H]2C[C@@H]1C[C@@H]1NCCc2cc(OC)c(OC)cc21`: the Potency entry in test [1] and in test [10] was “inactive” throughout. The Potency was 4.69 µM (active) in [2]; 0.657 µM (active) in [3]; 293 nM (active) in test [4]; 0.261 µM (active) in test [5]; 0.165 µM (active) in [15]; 3.69 µM (active) in test [6]. Moreover, the Potency in test [16] is 657 nM (active); in test [7] it was 0.522 µM (active); in test [8], 0.293 µM (active); in test [9], 233 nM (active); in test [17], 827 nM (active); in [11], 0.928 µM (active). The Potency in test [12] was 1.47 µM (active); in test [13], 0.369 µM (active); in test [14] it was 5.85 µM (active).
With `C#Cc1cccc(Nc2ncnc3cc(OC)c(OCCCCCCC(=O)NO)cc23)c1`, the Potency is 11.8 µM (active) in [1]; 0.372 µM (active) in test [2]; 0.955 µM (active) in test [18]; 2.4 µM (active) in test [3]; 603 nM (active) in test [4]; 5.37 µM (active) in test [5]. The Potency in test [15] was 0.676 µM (active); in test [6], 2.14 µM (active); in [16], 1700 nM (active); in [7], 1.91 µM (active); in test [8], 0.759 µM (active); in test [9], 676 nM (active). The Potency in [17] was 851 nM (active); in test [10], 10.7 µM (active); in test [11], 1.35 µM (active); in test [12] it was 1.07 µM (active); in test [13] it was 1.2 µM (active); in test [19], 1.91 µM (active). In addition, the Potency in test [14] was 2.14 µM (active).
Regarding `Cc1cc(Nc2cc(NC(=O)c3c(Cl)cccc3Cl)ccn2)nc(N)n1`, the Potency result in test [1], in test [7] and in [13] was “inactive” in each case. The Potency is 0.603 µM (active) in test [3]; 657 nM (active) in [4]; 1.31 µM (active) in [5]; 9.27 µM (active) in test [15]; 5.22 µM (active) in test [8]; 827 nM (active) in [9]. Moreover, the results for the Potency in test [10], in [12] and in [14] were 20.8 µM (active), 0.269 µM (active) and 24 µM (active), respectively.
For `CC(C)(C)OC(=O)Nc1ccc(-c2cc(C(=O)NCCCCCCC(=O)NO)no2)cc1`, the Potency in test [1] was 7.43 µM (active); in test [2] it was 3.72 µM (active); in test [18] it was 1.17 µM (active); in test [3] it was 2.33 µM (active); in test [4] it was 32.9 nM (active); in [5], 18.5 µM (active). In addition, the Potency was 4.14 µM (active) in test [7]; 1.47 µM (active) in [11]; 1.85 µM (active) in test [12]; 5.22 µM (active) in test [13]; 4.65 µM (active) in test [19]; 10.4 µM (active) in test [14]. For the same compound, the Potency entry in test [10] was “inactive”.
As to `C=CC(=O)Nc1cc2c(Nc3ccc(F)c(Cl)c3)ncnc2cc1C#CC(C)(C)N1CCN(C)CC1`, the Potency in [1] was 11.8 µM (active); in test [2], 9.35 µM (active); in [3], 4.27 µM (active); in test [4] it was 1910 nM (active); in [5] it was 17 µM (active); in test [15], 5.37 µM (active). The Potency in test [6] is 4.79 µM (active); in test [7], 6.03 µM (active); in test [8] it was 3.02 µM (active); in [9] it was 3020 nM (active); in test [17], 4270 nM (active); in [10], 19.1 µM (active). In addition, the Potency is 4.79 µM (active) in test [11]; 2.69 µM (active) in [12]; 6.03 µM (active) in test [13]; 6.03 µM (active) in test [19]; 3.8 µM (active) in test [14].
As to `Cc1ccc(NC(=O)C2(c3ccc4c(c3)OC(F)(F)O4)CC2)nc1-c1cccc(C(=O)O)c1`, the Potency entry in [1], in test [18], in test [3], in test [4], in test [16] and in [8] was “inactive” throughout. Besides, the Potency entry in test [9], in [17] and in [10] was “inactive” in each case. In addition, the Potency in test [2] is 0.296 µM (active); in test [5], 10.4 µM (active); in [11], 9.27 µM (active); in test [12], 8.27 µM (active); in test [13], 10.4 µM (active); in test [14], 9.27 µM (active).
Take `CC(C)(O)c1cc2nc(-c3cnc(N)nc3)nc(N3CCOCC3)c2s1`: the Potency in test [1] was 5.26 µM (active); in [2] it was 0.372 µM (active); in test [3] it was 1.85 µM (active); in test [4], 1170 nM (active); in test [15], 0.737 µM (active); in test [8], 1.65 µM (active). The results for the Potency in [9], in test [17] and in test [19] were 827 nM (active), 369 nM (active) and 1.65 µM (active), respectively.
On to `CN(C)CC=CC(=O)Nc1cc2c(Nc3ccc(F)c(Cl)c3)ncnc2cc1O[C@H]1CCOC1`, for which the Potency was 14.8 µM (active) in test [1] and 7.43 µM (active) in [2].
As to `Cc1cn(-c2cc(NC(=O)c3ccc(C)c(Nc4nccc(-c5cccnc5)n4)c3)cc(C(F)(F)F)c2)cn1`, the Potency result in test [1], in [2], in test [4], in test [5] and in [10] was “inactive” each time. Moreover, the Potency is 18.5 µM (active) in test [18]; 20.8 µM (active) in test [3]; 18.5 µM (active) in test [15]; 16.5 µM (active) in test [8]; 11.7 µM (active) in test [12]; 20.8 µM (active) in test [14].

For the origin of these results see PubChem BioAssay (NCATS).
